This note sets out measurements from PubChem BioAssay (NCATS).

A number with no mark means an inactive call. How the calls were made is not given here. Some results are limits rather than exact numbers.
Potency means the concentration at half of the fitted maximal effect.

This assay has as its system HIV-1 nucleocapsid protein NCp7 (binding to TG oligonucleotide). Kind of assay: HIV Nucleocapsid (AID 346).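 Further: potency is for inhibitors that block NC binding and lower polarization.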 The note with it: HIV-1 NC / fluorescein-TGTGTGTG probe, fluorescence polarization. Put shortly: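 Inhibition of nucleocapsid binding to single-stranded 5'-TGTGTGTG probe (10 nM) was measured by fluorescence polarization after 1 hr at room temperature with 100 nM protein under high-salt, zinc-containing, reducing conditions.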
Consider `CN(C)c1ccc(-c2cncnc2NCc2cccs2)cc1`, for which the Potency is greater than 20 µM. Under `O=C(c1ccncc1)N1CCC2(CCCN(c3ccncc3)C2)CC1` stands greater than 20 µM; under `Cc1cnc(CNc2ncncc2-c2cccc(NS(C)(=O)=O)c2)cn1`, greater than 20 µM.

As for `COc1ccccc1-c1cc(Nc2ccc(F)cc2)ncn1`, the Potency is greater than 20 µM. The same measure for `O=C(c1ccco1)N1CCC[C@@]2(CCN(c3ccncc3)C2)C1`: greater than 20 µM. With `COc1cccc(Cn2c(=O)c(-c3cccs3)nc3cnc(N(C)C)nc32)c1`, the Potency was greater than 20 µM.

On to `COc1cccc(Cn2c(=O)c(-c3cccs3)nc3cnc(OC)nc32)c1`, for which the Potency was greater than 20 µM. For `COc1cccc(-c2cc(NCc3ccccc3OC)ncn2)c1`, the Potency was greater than 20 µM. As for `COCCn1c(=O)c(C)nc2cnc(N3CCNCC3)nc21`, the Potency was greater than 20 µM. The same measure for `Cc1noc(C)c1-c1cncnc1-n1ccnc1`: greater than 20 µM; for `COc1ccc(CNc2ncncc2-c2ccoc2)c(OC)c1`: greater than 20 µM; for `CS(=O)(=O)N1CCC2(CCCN(C(=O)Nc3cccc(C#N)c3)C2)CC1`: greater than 20 µM.

Take `CNc1nc(-c2ccccc2C)nc2ccccc12`: the Potency was greater than 20 µM. The same measure for `Cc1noc(C)c1C(=O)N1CCC2(CCN(Cc3ccc(C#N)cc3)CC2)CC1`: greater than 20 µM; for `COc1ccc(-n2c(=O)c(-c3ccccc3)nc3cnc(N4CCNCC4)nc32)cc1`: greater than 20 µM; for `COCCn1c(=O)c(-c2cccc(C#N)c2)nc2cnc(N3CCOCC3)nc21`: greater than 20 µM.
